Assay outcomes (PubChem BioAssay)
The list is not random: actives were taken first. Their share in the collection is about 12%.
L3MBTL1 inh: qHTS Assay for the Inhibitors of L3MBTL1; Lethal(3)malignant brain tumor-like protein 1 (Homo sapiens), Q9Y468; AlphaScreen L3MBTL1–H3K9me1 peptide binding; Potency, µM (top dose mostly 57.1 µM), without a hit: at the top dose activity, negative = inhibition, most hits filed as inhibitors; actives 0.66% (n = 230,000); AID 485360, 2010; further: on the % scale 0 is the no-effect control and ±100 the full control effect; nearly all actives have a fitted effect of over 60% in size
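AlphaScreen assay: L3MBTL1 (50 nM final) was preincubated 30 min at room temperature with biotinylated H3(1-15)K9me1 peptide (75 nM final), then 30 min with library compounds; streptavidin donor and nickel chelate acceptor beads (10 ug/mL final) added, 30 min dark.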
BAZ2B block: qHTS Assay for Inhibitors of BAZ2B | Bromodomain adjacent to zinc finger domain protein 2B (Homo sapiens), Q9UIF8 | Potency, µM (top dose mostly 114 µM), for inactives: top-dose activity change, negative = inhibition, usual class: inhibitors | actives 4.4% (n = 360,000) | AlphaScreen BAZ2B-H3K14Ac peptide displacement | AID 504333, 2011; further: on the % scale 0 is the no-effect control and ±100 the full control effect; nearly all actives have a fitted effect of over 60% in size
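Inhibition is scored as reduced AlphaScreen emission. The BAZ2B/b-H3(5-23)K14Ac complex (50 nM each) in PBS pH 7.4, 0.01% Tween-20 meets compound (up to 110 uM) for 30 min at RT before bead addition.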
Sfp PPTase inh: qHTS Assay for Inhibitors of Bacillus subtilis Sfp phosphopantetheinyl transferase (PPTase) | Biochemical Sfp PPTase activity, qHTS | Potency, µM, for the others: largest response in the series, negative = inhibition, actives largely listed as inhibitors | actives 3.5% (n = 310,000) | AID 1490, 2009;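 further: the enzyme is Sfp with the accession as filed and its product quenches rhodamine fluorescence; 0% = enzyme reaction without inhibitor and -100% = no enzyme wells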
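Fluorescence-quenching assay with 15 nM Sfp, 5 uM rhodamine-CoA and 12.5 uM BHQ-2-labelled ybbR peptide in pH 7.6 Hepes/MgCl2 buffer. Enzyme was pre-incubated with compound for 15 min at room temperature. Rate was taken from the 30-min fluorescence change (525/598 nm).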
HP1b chromo inh: HTS for Inhibitors of HP1-beta Chromodomain Interactions with Methylated Histone Tails; actives 0.56% (n = 390,000); AID 540317, 2011; Potency, µM (titrated, usually from 114 µM), without a hit: top-dose activity change, negative = inhibition, actives largely listed as inhibitors; AlphaScreen HP1-beta / biotin-H3K9me3 peptide binding; Chromobox protein homolog 1 (Homo sapiens), P83916; further: nearly all actives have a fitted effect of over 70% in size
Target sequence (P83916 whole entry, looked up): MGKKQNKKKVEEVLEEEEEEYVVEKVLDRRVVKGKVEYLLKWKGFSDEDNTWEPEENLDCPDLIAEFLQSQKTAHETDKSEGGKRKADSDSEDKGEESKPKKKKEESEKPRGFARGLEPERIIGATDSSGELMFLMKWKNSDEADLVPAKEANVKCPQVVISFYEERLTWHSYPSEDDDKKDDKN
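HP1-beta protein (50 nM final) preincubated 30 min at room temperature with biotinylated H3(1-18)K9me3 peptide (50 nM) in PBS pH 7.4, 0.01% Tween-20, then compound added for 30 min. AlphaScreen streptavidin donor/nickel chelate acceptor beads (10 ug/mL final), 30 min dark, luminescence read.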
JMJD2A Tudor: qHTS Assay for Inhibitors of JMJD2A-Tudor Domain; AlphaScreen JMJD2A-Tudor / H3K4me3 peptide binding; Potency, µM (titrated, usually from 114 µM), inactives show at the highest dose activity change, negative = inhibition, most hits filed as inhibitors; actives 4.4% (n = 390,000); further: on the % scale 0 is the no-effect control and ±100 the full control effect; nearly all actives have a fitted effect of over 50% in size
G9a inh: qHTS Assay for Inhibitors of Histone Lysine Methyltransferase G9a. G9a H3K9 monomethylation, AlphaScreen, 2 h. Potency, µM (top dose mostly 102 µM), inactives show at the top dose activity, negative = inhibition, most hits filed as inhibitors. actives 8.8% (n = 350,000). AID 504332, 2011; further: on the % scale 0 is the no-effect control and ±100 the full control effect; nearly all actives have a fitted effect of over 75% in size
Target sequence (Q96KQ7 913-1193 limits assumed): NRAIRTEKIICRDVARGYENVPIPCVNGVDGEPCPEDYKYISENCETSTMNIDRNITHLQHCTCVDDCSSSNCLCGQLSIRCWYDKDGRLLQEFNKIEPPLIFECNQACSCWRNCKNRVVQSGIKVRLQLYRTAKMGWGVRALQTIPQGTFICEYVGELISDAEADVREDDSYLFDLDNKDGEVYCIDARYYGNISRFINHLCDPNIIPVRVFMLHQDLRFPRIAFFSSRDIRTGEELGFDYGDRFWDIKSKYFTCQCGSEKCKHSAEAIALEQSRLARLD
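Signal arises when biotinylated H3K9 peptide, once monomethylated, bridges streptavidin donor and antibody-captured acceptor beads. Enzyme at 20 nM was preincubated 15 min with test compounds; peptide 500 nM and SAM 20 uM then reacted for 2 h.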
* = called active by the depositor; ? = inconclusive; / = no result shown; ! = not confirmed by another sample; [ ] = remark or other dose. The call rests on the fitted dose curve; in most records, active means well fitted curve in the direction sought with a large enough effect; inconclusive means small, poorly fitted or top-dose-only effect, or another doubt; inactive means no such curve, though single readings can be large; an effect the other way counts as inactive or inconclusive. Potency means the concentration at half of the fitted maximal effect.

SMILES	L3MBTL1 inh	BAZ2B block	Sfp PPTase inh	HP1b chromo inh	JMJD2A Tudor	G9a inh
O=C(Nc1ccc2c(c1)OCCO2)c1cccnc1	4%	?	14%	30%	89µM*	-1%[59 µM]
CC(=O)Nc1ccc(S(=O)(=O)Nc2ccc3c(c2)CCC3)cc1	/	-18%	-17%	-4%	-22%	45µM*
CCn1c(-c2csc3c2CCC(C)C3)n[nH]c1=S (configuration not stated)	10%	-30%	-2%	-10%	35µM*	6.3µM*
Cc1ccc(N=Cc2ccc(N(C)C)cc2)cc1	2%	-6%	-2%	6%	-14%	-35%
COc1ccc(NC(=O)CCS(=O)(=O)c2nc(-c3ccc4c(c3)OCO4)cc(C(F)(F)F)n2)cc1OC	/	-11%	/	16%	-19%	11µM*
OCCCn1c(-c2ccccc2)csc1=Nc1ccccc1	/	56µM*	8%	?	?	22µM*
COC(=O)c1ccccc1NC(=O)c1nn(C)c2c1COc1ccccc1-2	/	?	/	43%	-5%	-34%[59 µM]
COc1ccc(C(c2c(N)[nH]c(=S)[nH]c2=O)c2c(N)[nH]c(=S)[nH]c2=O)cc1	/	-6%	79µM*	27%	?	/
COc1ccccc1CNC(=O)c1cc2cccc3c2n1CC(C)S3 (configuration not stated)	/	5%	/	38%	-20%	-8%[59 µM]
Oc1ccc(Br)cc1/C=N/Nc1nc(N2CCCCC2)nc(N2CCOCC2)n1	-1%	-13%	6%	37%	-13%	15%
Cn1nccc1NC(=O)c1nccnc1C(=O)O	4%	?	-22%	22%	-3%	40µM*
O=S(=O)(NNc1nccc(C(F)(F)F)n1)c1cccc(Cl)c1Cl	3%	-3%	35µM*	10%	-14%	8.9µM*
COc1ccccc1/C=N/NS(=O)(=O)c1ccccc1	/	-5%	6%	77%	3%	?
Cc1ccc(Cl)cc1Nc1nn2c(=O)c3ccc(C(=O)Nc4ccc(F)cc4)cc3nc2s1	/	-33%	/	-15%	-26%	-14%[59 µM]
COC(=O)c1ccc(Cl)cc1NC(=O)Nc1nnc(N2CCCC2)s1	/	-2%	/	21%	-12%	-2%[59 µM]
COc1ccc(CN(C)Cc2cc(=O)oc3cc(C)c(C(C)C)cc23)cc1OC	/	-13%	?	56%	-11%	89µM*
CN(C)c1ccc2c(c1)OC(N)=C(C#N)C2c1cccc(F)c1 (configuration not stated)	3%	?	?	?	50µM*	45µM*
O=C(N/N=C/c1ccccn1)c1cc(-c2ccccc2Cl)n[nH]1	/	56µM*	7%	30%	-34%	68%[59 µM]
CC1CN(C2CCCCC2)C(=S)NC1=O (configuration not stated)	/	/	/	-2%	-3%	/
Cc1nnc(NC(=O)C2CCN(C(=O)c3ccco3)CC2)s1	/	4%	1%	-13%	-4%	?
COc1ccc(Cl)cc1-n1nnc(-c2nc(-c3ccccc3)no2)c1C	/	1%	/	22%	-3%	3%[59 µM]
O=C(O)CCC(=O)NCCn1c(-c2ccccc2)csc1=Nc1ccccc1	2%	?	-8%	1%	-16%	?
CC(N)(COP(=O)(O)O)C(=O)O (configuration not stated)	/	/	?	/	/	32%[59 µM]
O=C(O)CCc1ccc(S(=O)(=O)Nc2ccc(OCc3ccccc3)cc2)cc1	/	-14%	28%	10%	-24%	45µM*
CCOc1ccccc1N1CCN(C(=O)c2ccccc2SCC(=O)N2CCCC2)CC1	/	-20%	7%	57%	-10%	?
SMILES	L3MBTL1 inh	BAZ2B block	Sfp PPTase inh	HP1b chromo inh	JMJD2A Tudor	G9a inh
O=C(NCc1ccc(Cl)cc1)c1ccc(Br)o1	/	11%	-6%	22%	-23%	18µM*!
CC(C)(C)NC(=O)C(=O)NNC(=O)c1ccccc1Br	3%	?	-3%	24%	-20%	22µM*
O=[N+]([O-])c1cccc(/C=N/n2c(-c3cccnc3)n[nH]c2=S)c1	4%	-37%	?	?	4µM*	1.8µM*
Oc1ccc2[nH]cnc2c1CN1CCCCC1	-4%	11%	-18%	24%	4%	5.6µM*
COc1cc2ccccc2cc1C(=O)Nc1ccc2oc(-c3cc(Br)ccc3Cl)nc2c1	/	3%	/	7%	-23%	1%[59 µM]
O=C(NCC1CC1)c1ccc2c3n(nc2c1)-c1ccc(Cl)cc1CO3	/	/	/	28%	-27%	/
CC(=O)Nc1cccc(/C(C)=N/NC(N)=S)c1	7%	-13%	35µM*	-6%	-3%	32µM*
CCCCC(=O)Nc1ccc(NCc2ccc(C)s2)cc1	/	-35%	5%	-1%	?	50µM*
O=C(O)C(Cc1ccc2c(c1)oc1ccccc12)NCP(=O)(O)O (configuration not stated)	/	/	-20%	/	/	/
Cc1cc(=O)oc(C)c1C(=O)N1CCN(C(c2ccccc2)c2ccccc2)CC1	-12%	-33%	10%	48%	-13%	50µM*
CCOc1ccc(NC(=O)NCc2ccc3c(c2)OCO3)cc1	/	-36%	-1%	36%	-11%	24%
O=C(CSc1nnc(-c2cccnc2)s1)Nc1ccc(C(=O)O)cc1	10%	-12%	-18%	16%	-25%	14µM*
Cc1nc(Nc2ccc(Cl)cc2)c2oc3ccccc3c2n1	/	-28%	-10%	-6%[57 µM]	?	2%[0.501 µM]
CSc1cccc(NC(=O)C2C3C=CC4(O3)C2C(=O)N(CCN2CCOCC2)C4C(=O)NC2CCCCC2)c1 (configuration not stated)	/	-19%	13%	35%	-7%	50µM*
Cc1ccc(N(C)S(=O)(=O)c2nnc(NC(=O)c3ccco3)s2)cc1	/	?	32%	53%	?	4µM*!
O=C(O)CCC(=O)Nc1sc2c(c1C(=O)Nc1cccc3ccccc13)CCCCC2	1%	?	50µM*	-5%	?	22µM*
